# Results published in PubChem BioAssay.
# Active and inactive are the calls of the source. The rule behind the calls is not given here.
# Biological target: Pantothenate synthetase (Mycobacterium tuberculosis (strain ATCC 25618 / H37Rv)) (UniProt P9WIL5)
# Test: Recombinant Mtb pantothenate synthetase (PanC) inhibitors, coupled enzyme, confirmatory (AID 375);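 note: 0% = full reaction with vehicle and 100% = no enzyme background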
# Conditions: coupled enzyme assay; at 10 µM, active compounds read high
# Sequence of Pantothenate synthetase (Mycobacterium tuberculosis (strain ATCC 25618 / H37Rv)) (P9WIL5 whole entry, looked up): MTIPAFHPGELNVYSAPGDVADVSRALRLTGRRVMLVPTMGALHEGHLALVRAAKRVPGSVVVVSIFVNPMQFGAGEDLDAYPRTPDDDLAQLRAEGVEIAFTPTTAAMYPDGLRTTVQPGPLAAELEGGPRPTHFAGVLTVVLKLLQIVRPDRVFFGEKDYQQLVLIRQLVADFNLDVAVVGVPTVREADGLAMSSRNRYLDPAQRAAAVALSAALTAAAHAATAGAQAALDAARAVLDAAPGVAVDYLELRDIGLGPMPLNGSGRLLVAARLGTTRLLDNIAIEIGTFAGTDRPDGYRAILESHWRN
row,SMILES,inhibition
1,CN(C)S(=O)(=O)c1cccc(C(=O)Nc2cccnc2)c1,0% (inactive)
2,COc1ccc(OC)c(NC(=O)CSc2nnc(-c3ccco3)n2-c2ccccc2)c1,0% (inactive)
3,CC(C)(C)NC[C@H](O)COc1nsnc1N1CCOCC1,2% (inactive)
4,CCOC(=O)C1=C(C)NC(=O)NC1c1ccc(OCCO)c(OC)c1 (stereo not given),0% (inactive)
5,Nn1c(SCC(=O)NC2CCCCC2)nnc1C1CC1,0% (inactive)
6,Cc1cc(NC(=O)CCC(=O)N(CCc2ccccc2)C(C(=O)NC2CCCC2)c2ccco2)no1 (stereo not given),7% (inactive)
7,Cc1cc2oc(=O)cc(C)c2c(=O)o1,4% (inactive)
8,Cc1ccccc1-c1nc(CS(=O)(=O)CC(=O)NCc2ccc3c(c2)OCO3)c(C)o1,6% (inactive)
9,CCOC(=O)c1ccccc1NC(=O)c1cccnc1,0% (inactive)
10,COCCCNC(=O)c1ccc(CS(=O)(=O)c2ccc(OC)cc2)o1,9% (inactive)
11,COc1ccc(-n2c(Cc3cccn3C)nnc2SCC(=O)NCC2CCCO2)cc1 (stereo not given),11% (inactive)
12,COc1ccc(OC)c(S(=O)(=O)Nc2ccc(C(N)=O)cc2)c1,0% (inactive)
13,OCc1nc2ccccc2n1CCCOc1ccccc1,0% (inactive)
14,COCCn1nnnc1C(c1cc2cc(OC)ccc2[nH]c1=O)N1CCC(Cc2ccccc2)CC1 (stereo not given),3% (inactive)
15,CCOc1ccccc1C1C(C(=O)Nc2ccc(OC)cc2)=C(C)Nc2nc(CCCO)nn21 (stereo not given),0% (inactive)
16,CCOC(=O)Cn1c(S(=O)(=O)Cc2ccccc2)nc2ccccc21,0% (inactive)
17,CCc1nc(N)c(C#N)c(-c2ccncc2)c1C,0% (inactive)
18,COC(=O)c1ccc(CSc2nc3c(cnn3-c3ccc(F)cc3)c(=O)[nH]2)o1,4% (inactive)
19,CN1CCN(Cc2nc3c(c(=O)n(C)c(=O)n3C)n2Cc2ccccc2Cl)CC1,0% (inactive)
20,O=S(=O)(c1ccc2c(c1)nc1n2CCC1)N1CCOCC1,0% (inactive)

row,SMILES,inhibition
1,COC(=O)c1c(N)nc(C)n1-c1ccc(OC)cc1,0% (inactive)
2,Cc1noc(C)c1COC(=O)c1ccccc1Oc1ccccc1,0% (inactive)
3,O=C(CCNC(=O)c1ccc(Br)o1)NC1CCCC1,0% (inactive)
4,CC1(C)Cc2c(sc3c2c(=N)n(Cc2ccco2)c(=O)n3Cc2ccccc2)CO1,0% (inactive)
5,CC(C)(C)C(=O)N=C1SC2CS(=O)(=O)CC2N1c1ccc2c(c1)OCO2 (stereo not given),0% (inactive)
6,CCOC(=O)c1[nH]nc(N)c1NC(=O)c1ccc(Cl)cc1Cl,0% (inactive)
7,Cc1sc2ncnc(OCC(=O)N3CCN(S(=O)(=O)c4ccc(Cl)cc4)CC3)c2c1C,0% (inactive)
8,COC(=O)Nc1sccc1C(=O)Nc1sccc1C(=O)OC,0% (inactive)
9,CCN(CCNC(=O)C1CCN(S(=O)(=O)CC)CC1)c1ccccc1,2% (inactive)
10,CCCOc1cccc(C(=O)N(Cc2ccco2)C2CCS(=O)(=O)C2)c1 (stereo not given),0% (inactive)
11,CCOC(=O)CSc1nnc(CNC(=O)c2cccs2)n1-c1cc(OC)ccc1OC,1% (inactive)
12,CCOC(=O)c1[nH]c(C)c(C(=O)N2CCN(C(=O)c3ccco3)CC2)c1C,0% (inactive)
13,Cc1ccc(NC2=NCC(=O)N2c2ccc3c(c2)OCCO3)c(C)c1,7% (inactive)
14,CCOC(=O)N1CCN(c2nc(-c3ccc(Cl)cc3)cs2)CC1,0% (inactive)
15,COc1cccc(NC(=O)COC(=O)c2ccco2)c1,0% (inactive)
16,CCOc1ccc(CNc2ccc3c(c2)ncn3C)cc1,0% (inactive)
17,CCOc1ccccc1C(=O)NCc1ccc2c(c1)OCO2,4% (inactive)
18,CCCCCCC(=O)c1c(C)[nH]c(C(=O)OCC)c1C,1% (inactive)
19,NC(=O)CSc1cn(CCNC(=O)c2cccs2)c2ccccc12,0% (inactive)
20,COc1cc(NC(=O)c2cc(-n3cnnc3)ccc2Cl)cc(OC)c1,2% (inactive)
